Measured values published in PubChem BioAssay.
The source made the active and inactive calls. Unless noted, the rule behind the calls is not given here.

What was measured:
[1] = compound effects on lung adenocarcinoma cell viability – A549, calcein-AM fluorescence, 48 h, basal, profiling panel (AID 1162); conditions: higher = more signal; note: test concentration not given here
[2] = compound effects on differentiated 3T3-L1 adipocyte viability – cell-based, 3T3-L1 adipocytes, calcein-AM fluorescence, 48 h, basal, profiling panel (AID 1163); conditions: 3T3-L1 adipocytes viability, higher = more signal; note: test concentration not given here
[3] = compound effects on hepatocellular carcinoma cell viability – HepG2, calcein-AM fluorescence, 48 h, basal, profiling panel (AID 1164); conditions: higher = more signal; note: test concentration not given here
[4] = compound effects on multiple myeloma cell viability – MM1S, calcein-AM fluorescence, 48 h, basal, profiling panel (AID 1165); conditions: higher = more signal; note: test concentration not given here
[5] = calcein-AM signal in unstimulated myeloma cells – cell-based, calcein-AM fluorescence, 48 h, PK04 Diversity Set, profiling panel (AID 1166); conditions: RPMI8226 myeloma viability, higher = more signal;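 note: cells grown under basal conditions without added stimulus; test concentration not given here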
[6] = JC-1 mitochondrial signal, unstimulated HepG2 cells – cell-based, JC-1 fluorescence, 24 h, 100 nL compound, profiling panel (AID 1167); conditions: HepG2 mitochondrial potential, higher = more signal; note: test concentration not given here
[7] = JC-1 mitochondrial signal, unstimulated adipocytes – cell-based, JC-1 fluorescence, 3T3-L1 adipocytes, 24 h, 100 nL compound, profiling panel (AID 1168); conditions: JC-1 mitochondrial fluorescence, higher = more signal, called active from +8 up or from −8 down; note: test concentration not given here
[8] = JC-1 mitochondrial signal, unstimulated myeloma cells – cell-based, JC-1 fluorescence, RPMI8226, 24 h, 100 nL compound, profiling panel (AID 1169); conditions: JC-1 mitochondrial potential fluorescence, higher = more signal; note: test concentration not given here
[9] = JC-1 mitochondrial signal, unstimulated MM1S myeloma – cell-based, JC-1 fluorescence, 24 h, 100 nL compound, profiling panel (AID 1170); conditions: MM1S mitochondrial potential, higher = more signal; note: test concentration not given here
[10] = resazurin metabolic signal in A549 cells – cell-based, resazurin fluorescence, 24 h, PK04 Diversity Set, profiling panel (AID 1171); conditions: A549 viability, higher = more signal, called active from +8 up or from −8 down; note: test concentration not given here
[11] = resazurin metabolic signal in HepG2 cells – cell-based, resazurin fluorescence, 24 h, PK04 Diversity Set, profiling panel (AID 1172); conditions: HepG2 viability, higher = more signal; note: test concentration not given here
[12] = budding yeast growth changes without added modifier – OD600, strain BY4716, 24 h, basal condition, primary screen (AID 1173); conditions: S. cerevisiae BY4716 growth, OD600, 24 h; higher = more signal, called active from +8 up or from −8 down
[13] = viability profiling in MM1S myeloma cells – cell-based, resazurin fluorescence, basal, 24 h, PK04 Diversity Set, profiling panel (AID 1174); conditions: higher = more signal, called active from +8 up or from −8 down; note: test concentration not given here
[14] = molecular target: Dihydroorotate dehydrogenase (quinone), mitochondrial (Plasmodium falciparum (isolate 3D7)) (UniProt Q08210); assay: inhibition of P. falciparum DHODH – biochemical, C-terminal His tag, absorbance 600 nm, primary screen (AID 1175); conditions: PfDHODH enzyme, DCIP absorbance 600 nm; higher = more signal, called active from +8 up or from −8 down;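 note: recombinant parasite enzyme with a five histidine tag at its C terminus; test concentration not given here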
Dihydroorotate dehydrogenase (quinone), mitochondrial (Plasmodium falciparum (isolate 3D7)), sequence (Q08210 whole entry, looked up): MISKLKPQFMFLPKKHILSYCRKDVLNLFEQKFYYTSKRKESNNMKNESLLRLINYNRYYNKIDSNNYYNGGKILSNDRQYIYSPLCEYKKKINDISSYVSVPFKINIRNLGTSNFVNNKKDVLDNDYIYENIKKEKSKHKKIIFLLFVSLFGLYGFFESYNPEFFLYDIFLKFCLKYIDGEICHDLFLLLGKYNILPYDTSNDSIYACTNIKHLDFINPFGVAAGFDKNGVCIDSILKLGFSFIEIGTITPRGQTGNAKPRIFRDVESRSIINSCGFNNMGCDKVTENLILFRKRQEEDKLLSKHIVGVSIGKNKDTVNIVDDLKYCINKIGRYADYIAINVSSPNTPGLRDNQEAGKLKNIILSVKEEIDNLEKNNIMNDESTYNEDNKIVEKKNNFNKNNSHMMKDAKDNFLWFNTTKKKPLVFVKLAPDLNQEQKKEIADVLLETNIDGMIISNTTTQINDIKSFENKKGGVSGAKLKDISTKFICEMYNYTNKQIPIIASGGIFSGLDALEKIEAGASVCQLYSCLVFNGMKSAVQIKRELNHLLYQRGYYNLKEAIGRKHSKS

[15] = inhibition of PAO1 biofilm formation – strain PAO1, LB-PBS medium, absorbance 600 nm, primary screen (AID 1176); note: test concentration not given here; conditions: P. aeruginosa PAO1 growth/biofilm, A600, 12 h; higher = more signal
[16] = growth modulation of vineyard yeast isolate – strain RM11-1a, OD600, basal, 24 h, primary screen (AID 1177);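 note: cultures grown under basal conditions with no added stressor; test concentration not given here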; conditions: S. cerevisiae RM11-1a growth, OD600, 24 h; higher = more signal, called active from +8 up or from −8 down
[17] = growth of efflux-deficient E. coli DRC39 – strain DRC39, OD650, 24 h, E. coli filamentation inducers, primary screen (AID 1178);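 note: growth measured as culture turbidity by optical density at 650 nm; test concentration not given here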; conditions: E. coli DRC39 acrAB, higher = more signal, called active from +8 up or from −8 down
[18] = growth of efflux-deficient E. coli DRC39 – strain DRC39, OD650, 48 h, E. coli filamentation inducers, primary screen (AID 1179);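 note: screen aims at cell division blockers that make cells filament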; conditions: E. coli DRC39 delta-acrAB growth, higher = more signal, called active from +8 up or from −8 down
[19] = viability profiling in RPMI8226 myeloma cells – cell-based, resazurin fluorescence, basal, 24 h, PK04 Diversity Set, profiling panel (AID 1180); conditions: higher = more signal;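 note: RPMI8826 multiple myeloma cell line at 5000 cells per well; test concentration not given here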
[20] = molecular target: E3 ubiquitin-protein ligase XIAP (Homo sapiens) (UniProt P98170); assay: small molecules binding XIAP protein – biophysical, small-molecule microarray, fluorescence 635 nm, primary screen (AID 1181); conditions: higher = more signal;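 note: score merges 667 nm emission and signal to noise over triplicate slides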
E3 ubiquitin-protein ligase XIAP (Homo sapiens), sequence (P98170 whole entry, looked up): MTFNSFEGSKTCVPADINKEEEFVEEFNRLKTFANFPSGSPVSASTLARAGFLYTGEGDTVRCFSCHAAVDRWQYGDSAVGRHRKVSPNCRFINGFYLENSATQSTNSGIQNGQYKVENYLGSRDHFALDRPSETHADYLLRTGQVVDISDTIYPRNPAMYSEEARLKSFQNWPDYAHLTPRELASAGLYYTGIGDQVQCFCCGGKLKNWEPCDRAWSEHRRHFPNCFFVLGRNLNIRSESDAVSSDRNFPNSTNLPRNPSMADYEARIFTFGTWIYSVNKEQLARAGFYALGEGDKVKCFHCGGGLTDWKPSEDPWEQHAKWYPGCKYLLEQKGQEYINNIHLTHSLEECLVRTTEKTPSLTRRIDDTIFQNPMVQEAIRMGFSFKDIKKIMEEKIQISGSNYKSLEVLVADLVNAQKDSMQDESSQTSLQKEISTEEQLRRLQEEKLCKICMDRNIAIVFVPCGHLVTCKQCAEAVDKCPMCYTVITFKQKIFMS

Row | Structure (SMILES) | z-score [1] | z-score [2] | z-score [3] | z-score [4] | z-score [5] | z-score [6] | z-score [7] | z-score [8] | z-score [9] | z-score [10] | z-score [11] | z-score [12] | z-score [13] | composite z-score [14] | z-score [15] | z-score [16] | z-score [17] | z-score [18] | z-score [19] | composite z-score [20]
1 | C=CCOC(=O)[C@@H]1[C@H]2C(=O)O[C@H](c3ccccc3)[C@H](c3ccccc3)N2[C@H](c2ccc(OCCOC(=O)[C@H]3C[C@H]4C(=O)N5CCC[C@H]5C(=O)N4[C@H]3c3cccc(OCCO)c3)cc2)[C@@]12C(=O)Nc1ccc(I)cc12 | -0.302 | -0.506 | -0.28 | 0.328 | -0.0082 | -2.08 | 0.667 (inactive) | -0.16 | -0.998 | 0.0981 (inactive) | 0.0829 | 2.04 (inactive) | -0.273 (inactive) | 0.0219 (inactive) | 3.81 (inactive) | 1.89 (inactive) | -0.0055 (inactive) | -0.365 (inactive) | -0.166 | 0.0003
2 | O=C(NCc1ccccc1)[C@@H]1c2ccccc2C(=O)N(Cc2ccc(OC(F)(F)F)cc2)[C@H]1c1ccc(CO)cc1 | 1.29 | 0.711 | 0.77 | -0.279 | 0.473 | 2.44 | -0.602 (inactive) | -0.728 | 0.809 | 1.39 (inactive) | 0.299 | -0.103 (inactive) | 0.61 (inactive) | -0.197 (inactive) | -0.109 (inactive) | -0.486 (inactive) | 0.822 (inactive) | 0.387 (inactive) | 1.5 | 0.371
3 | CC(C)C[C@@H]1NC(=O)[C@@]23C(=O)N[C@@H](Cc4ccccc4)C2[C@H](C)[C@@]2(C)O[C@H]2C3/C=C/C/C=C\CNC(=O)CNC1=O (stereo not given in full) | 0.201 | 0.97 | -0.47 | -0.288 | -0.174 | -0.572 | -0.159 (inactive) | 0.149 | 0.694 | -0.624 (inactive) | -0.62 | -1.68 (inactive) | 0.308 (inactive) | -0.658 (inactive) | 0.437 (inactive) | -0.773 (inactive) | -0.229 (inactive) | -0.911 (inactive) | -0.139 | -0.105
4 | O=C(NCCN1CCOCC1)[C@@H]1c2ccccc2C(=O)N(Cc2ccccc2C(F)(F)F)[C@H]1c1ccc(CO)cc1 | 1.9 | 0.783 | 0.893 | 0.561 | -0.588 | 2.59 | -0.0687 (inactive) | -0.335 | -0.109 | 1.94 (inactive) | 0.846 | -0.139 (inactive) | 1.17 (inactive) | -0.899 (inactive) | -0.342 (inactive) | -0.276 (inactive) | 0.394 (inactive) | 0.192 (inactive) | 1.44 | 0.0487
5 | COCCCNC(=O)[C@@]1(Sc2ccc(C)cc2)CC(=O)N(Cc2ccccc2C(F)(F)F)[C@@H]1c1ccc(CO)cc1I | -0.172 | 0.224 | 0.245 | -3.18 | -2.36 | -0.33 | -0.101 (inactive) | -0.339 | -1.33 | -0.731 (inactive) | -1.07 | -2.19 (inactive) | -2.56 (inactive) | 0.0681 (inactive) | 0.0993 (inactive) | -1.2 (inactive) | -0.473 (inactive) | 0.0799 (inactive) | -2.75 | 0.419
6 | CCCCC(O)C1C=CC2C(=O)N(c3ccccc3)C(=O)C2N1Nc1ccccc1 (stereo not given) | 0.645 | -1.91 | -0.371 | 0.225 | -0.374 | -1.43 | 0.466 (inactive) | -0.241 | 0.0498 | 0.134 (inactive) | 0.281 | -1.67 (inactive) | -0.125 (inactive) | 0.477 (inactive) | -0.0625 (inactive) | 0.632 (inactive) | -0.407 (inactive) | 0.483 (inactive) | -0.0096 | 0.366
7 | O=C1C[C@@](C(=O)NC2CC2)(c2ccc([N+](=O)[O-])cc2)[C@@H](c2ccc(CO)cc2)N1C1CCCCC1 | 1.91 | 1.24 | -0.0212 | -0.177 | -1.3 | 1.28 | 0.0821 (inactive) | -0.00601 | -1.18 | 1.04 (inactive) | 0.363 | -1.44 (inactive) | 1.23 (inactive) | -6.96 (inactive) | 1.46 (inactive) | -2.37 (inactive) | 0.0991 (inactive) | -0.0005 (inactive) | 1.48 | -0.0574
8 | CC(C)N1C(=O)c2ccccc2[C@@H](C(=O)NCC(F)(F)F)[C@@H]1c1ccc(CO)cc1 | 0.346 | -1.81 | 0.569 | 0.238 | 0.371 | -0.0214 | -0.516 (inactive) | -0.00189 | 0.0428 | -0.0442 (inactive) | 0.4 | -0.102 (inactive) | 0.0516 (inactive) | -0.262 (inactive) | -0.0807 (inactive) | 0.436 (inactive) | -0.196 (inactive) | -0.484 (inactive) | 0.236 | -0.111
9 | COCCOC(=O)N1C(=O)[C@@]2(c3cc(C#Cc4ccc(OC)cc4)ccc31)[C@H](c1ccc(OCCO)cc1)N1[C@H](c3ccccc3)[C@H](c3ccccc3)OC(=O)[C@H]1[C@@H]2C(=O)NC[C@H](O)c1ccccc1 | 0.0843 | -0.129 | -0.294 | -0.291 | -1.48 | -0.305 | 1.67 (inactive) | -0.68 | -1.52 | -0.377 (inactive) | -0.234 | 3.05 (inactive) | -0.486 (inactive) | -1.12 (inactive) | 5.17 (inactive) | 3.81 (inactive) | -0.6 (inactive) | -0.189 (inactive) | -0.508 | 0.115
